# Reference: PubChem BioAssay (NCATS)
# Results filed as inconclusive are left out. Calls of active or inactive are those of the source. Unless noted, the call rests on the fitted dose curve.
# Legend:
# [1] = biological target: Estrogen receptor (Homo sapiens) (UniProt P03372); assay: qHTS assay for small molecule agonists of estrogen receptor alpha signaling (AID 588514);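 further: 0% = vehicle only and 100% = reference agonist; nearly all actives have a fitted effect of over 70% in size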
# How it was run: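 Reporter-gene assay. […] controls beta-lactamase in HEK 293 GripTite cells; after 18 hrs with compound, CCF4 substrate is added for 2 hrs and fluorescence is read.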
# [2] = biological target: Glucocorticoid receptor (Homo sapiens) (UniProt P04150); assay: qHTS assay for small molecule antagonists of glucocorticoid receptor signaling (AID 588533; active means well fitted inhibition curve with a large enough effect in the signal ratio, with a control signal flat, not every such curve was filed as active; the % refers to the signal ratio;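 further: cells stimulated with 2 nM dexamethasone as agonist; on the % scale 0 is the no-effect control and ±100 the full control effect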)
# Chain of Glucocorticoid receptor (Homo sapiens) (P04150 whole entry, looked up): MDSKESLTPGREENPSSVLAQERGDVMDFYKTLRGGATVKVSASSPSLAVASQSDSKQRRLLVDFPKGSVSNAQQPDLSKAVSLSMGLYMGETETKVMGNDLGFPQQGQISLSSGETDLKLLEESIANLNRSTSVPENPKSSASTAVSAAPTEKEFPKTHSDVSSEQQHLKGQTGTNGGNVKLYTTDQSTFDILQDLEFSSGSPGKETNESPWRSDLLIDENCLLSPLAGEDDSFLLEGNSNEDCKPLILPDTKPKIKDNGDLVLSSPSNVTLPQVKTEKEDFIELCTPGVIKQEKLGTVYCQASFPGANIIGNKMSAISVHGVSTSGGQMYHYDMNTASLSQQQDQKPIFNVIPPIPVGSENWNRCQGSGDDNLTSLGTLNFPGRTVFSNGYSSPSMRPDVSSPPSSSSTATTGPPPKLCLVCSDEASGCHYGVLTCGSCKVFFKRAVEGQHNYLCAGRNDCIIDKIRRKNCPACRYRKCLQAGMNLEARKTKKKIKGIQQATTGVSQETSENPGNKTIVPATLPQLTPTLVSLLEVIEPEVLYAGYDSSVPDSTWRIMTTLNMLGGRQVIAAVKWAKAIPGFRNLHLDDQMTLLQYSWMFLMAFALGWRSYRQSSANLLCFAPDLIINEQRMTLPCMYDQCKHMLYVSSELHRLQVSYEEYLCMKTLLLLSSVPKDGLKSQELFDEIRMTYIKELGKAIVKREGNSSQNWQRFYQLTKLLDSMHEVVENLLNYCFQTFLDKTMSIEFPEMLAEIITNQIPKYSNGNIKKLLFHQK
# How it was run: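 Antagonist-mode qHTS: compound titrations added to GRE-bla HeLa cells, then dexamethasone 2 nM final; 18 h, 37 C. CCF4 FRET fluorescence normalized to dexamethasone and DMSO; IC50 from Hill fit.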
# [3] = biological target: Vitamin D3 receptor (Homo sapiens) (UniProt P11473); assay: qHTS assay for small molecule antagonists of vitamin D receptor signaling (AID 588541);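 further: receptor activated by calcitriol during compound treatment; series mostly up to about 77 µM; on the % scale 0 is the no-effect control and ±100 the full control effect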
# Chain of Vitamin D3 receptor (Homo sapiens) (P11473 whole entry, looked up): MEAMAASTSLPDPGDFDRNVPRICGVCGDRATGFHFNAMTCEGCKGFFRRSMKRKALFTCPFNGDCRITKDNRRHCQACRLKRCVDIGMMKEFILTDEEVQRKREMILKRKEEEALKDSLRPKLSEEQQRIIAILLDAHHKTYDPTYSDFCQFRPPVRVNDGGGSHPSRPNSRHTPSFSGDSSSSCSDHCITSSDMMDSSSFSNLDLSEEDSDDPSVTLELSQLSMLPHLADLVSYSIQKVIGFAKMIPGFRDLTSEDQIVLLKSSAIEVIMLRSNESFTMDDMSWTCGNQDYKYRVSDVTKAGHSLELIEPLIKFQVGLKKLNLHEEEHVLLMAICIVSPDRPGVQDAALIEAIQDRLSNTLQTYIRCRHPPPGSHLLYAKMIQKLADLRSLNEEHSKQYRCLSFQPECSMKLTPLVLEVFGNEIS
# How it was run: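 Antagonist-mode beta-lactamase reporter assay: HEK293T VDR-UAS-bla cells were exposed to titrated compound alongside 1-alpha,25-dihydroxyvitamin D3 at 3 nM final for 16 h. Values were normalized to the 50 nM agonist control and DMSO basal, with IC50 and efficacy from Hill equation fits.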
# [4] = biological target: Vitamin D3 receptor (Homo sapiens) (UniProt P11473); assay: qHTS assay for small molecule agonists of vitamin D receptor signaling (AID 588543);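 further: 0% = DMSO basal and 100% = reference agonist control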
# How it was run: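 Measured: β-lactamase reporter activity (CCF4, 405 nm excitation, 460/530 nm emission) in HEK293T VDR-UAS-bla cells after 16 h compound exposure at 37 °C. Normalization against 50 nM 1α,25-dihydroxyvitamin D3 and DMSO; Hill-fit EC50.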
# [5] = qHTS assay for small molecule agonists of retinoid X receptor alpha signaling (AID 588544); conditions: HEK293T RXRa-UAS-bla, beta-lactamase reporter, 18 h; 530 nm emission;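 on activation: 0% = DMSO basal wells and 100% = reference agonist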
# [6] = biological target: Retinoic acid receptor RXR-alpha (Homo sapiens) (UniProt P19793); assay: as above
# Chain of Retinoic acid receptor RXR-alpha (Homo sapiens) (P19793 whole entry, looked up): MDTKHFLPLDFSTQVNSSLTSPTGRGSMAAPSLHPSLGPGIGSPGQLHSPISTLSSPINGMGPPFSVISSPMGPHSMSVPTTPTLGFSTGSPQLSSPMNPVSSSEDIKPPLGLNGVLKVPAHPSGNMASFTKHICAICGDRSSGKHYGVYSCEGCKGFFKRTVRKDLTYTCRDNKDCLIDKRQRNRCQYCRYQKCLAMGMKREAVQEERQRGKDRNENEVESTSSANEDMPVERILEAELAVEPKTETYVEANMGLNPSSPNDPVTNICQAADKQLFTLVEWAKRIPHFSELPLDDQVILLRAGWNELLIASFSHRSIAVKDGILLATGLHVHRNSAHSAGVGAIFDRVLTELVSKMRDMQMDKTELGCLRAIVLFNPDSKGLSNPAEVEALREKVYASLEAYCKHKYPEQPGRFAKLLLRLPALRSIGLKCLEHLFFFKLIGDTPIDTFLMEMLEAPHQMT
# [7] = biological target: Thyroid hormone receptor beta (Homo sapiens) (UniProt P10828); assay: qHTS assay for small molecule agonists of thyroid hormone receptor beta signaling (AID 588545)
# Chain of Thyroid hormone receptor beta (Homo sapiens) (P10828 whole entry, looked up): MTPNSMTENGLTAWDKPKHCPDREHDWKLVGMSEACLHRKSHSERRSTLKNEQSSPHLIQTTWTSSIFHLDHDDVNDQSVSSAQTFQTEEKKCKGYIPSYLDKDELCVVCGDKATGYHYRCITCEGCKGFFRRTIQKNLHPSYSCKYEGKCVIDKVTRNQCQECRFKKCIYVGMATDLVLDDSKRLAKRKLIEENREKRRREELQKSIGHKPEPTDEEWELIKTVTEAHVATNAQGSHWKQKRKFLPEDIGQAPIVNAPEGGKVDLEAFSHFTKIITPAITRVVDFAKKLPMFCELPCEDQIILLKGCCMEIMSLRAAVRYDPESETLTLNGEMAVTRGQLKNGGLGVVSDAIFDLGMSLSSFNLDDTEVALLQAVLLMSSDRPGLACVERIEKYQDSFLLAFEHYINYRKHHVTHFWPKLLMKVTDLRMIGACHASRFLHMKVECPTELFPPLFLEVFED
# How it was run: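 Agonist activity was read as beta-lactamase CCF4 fluorescence (405 ex, 460/530 em), scaled between DMSO (0%) and 10 nM T3 (100%), then Hill-fitted for EC50 and efficacy. HEK 293 TR-UAS-bla cells in 2% charcoal/dextran FBS medium were exposed 18 h at 37 C.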
# [8] = qHTS assay for small molecule antagonists of retinoid X receptor alpha signaling (AID 588546; active means well fitted inhibition curve with a large enough effect in the signal ratio, with a control signal flat, not every such curve was filed as active; the % refers to the signal ratio; further: potency means the concentration at half of the fitted maximal effect;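 on max response: cells stimulated with 9-cis-retinoic acid as agonist; on the % scale 0 is the no-effect control and ±100 the full control effect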); conditions: HEK293T RXRa-UAS-bla, beta-lactamase ratio, antagonist mode; measured here: W530 green channel, cytotoxicity proxy
# How it was run: (§1)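 Beta-lactamase reporter inhibition, read as CCF4 fluorescence ratio (ex 405, em 460/530 nm) after 2 h at RT. HEK293T UAS-bla cells, 2500/well, were stimulated with 9-cis-RA at 500 or 100 nM final alongside test compound for 18 h at 37 C.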
# [9] = biological target: Retinoic acid receptor RXR-alpha (Homo sapiens) (UniProt P19793); assay: as above; conditions: HEK293T RXRa-UAS-bla, beta-lactamase ratio, antagonist mode
# How it was run: as §1
# [10] = qHTS assay for small molecule activators of the nuclear factor-kappa B (NF-kB) signaling pathway (AID 651749; active means well fitted activation curve with a large enough effect in the signal ratio; the % refers to the signal ratio; further: series mostly up to about 77 µM; % of control where 0% means no effect); conditions: NF-kB-bla ME-180 cells, beta-lactamase FRET ratio, 16 h; activation: stronger effect = higher value
# How it was run: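 Stably transfected ME-180 line; NF-kB response element upstream of beta-lactamase. Treatment: compound or DMSO, 16 hr. Detection: fluorescent FRET substrate.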
# [11] = qHTS assay for environmental chemicals that activate the Aryl hydrocarbon Receptor (AhR) signaling pathway (AID 651777; active means well fitted curve in the direction sought with a large enough effect; an effect the other way counts as inactive or inconclusive; further: nearly all actives have a fitted effect of over 15% in size; further: potency means the concentration at half of the fitted maximal effect; on activation: % of control where 0% means no effect); conditions: 1A2-DRE human hepatoma cells, luciferase, 24 h; activation: stronger effect = higher value
# How it was run: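 Reporter gene assay: hepatoma cells with DRE/CYP1A2-luciferase, 24 hr compound incubation at 37 C, 5% CO2, luminescence after One-Glo (30 min, RT).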
# [12] = biological target: Peroxisome proliferator-activated receptor alpha (Homo sapiens) (UniProt Q07869); assay: qHTS assay for small molecule agonists of the peroxisome proliferator-activated receptor alpha (PPARalpha) signaling pathway (AID 651778; active means well fitted curve in the direction sought with a large enough effect; an effect the other way counts as inactive or inconclusive; further: % of control where 0% means no effect); conditions: PathHunter PPARalpha complementation, chemiluminescence, 6 h; max response: stronger effect = higher value
# Chain of Peroxisome proliferator-activated receptor alpha (Homo sapiens) (Q07869 whole entry, looked up): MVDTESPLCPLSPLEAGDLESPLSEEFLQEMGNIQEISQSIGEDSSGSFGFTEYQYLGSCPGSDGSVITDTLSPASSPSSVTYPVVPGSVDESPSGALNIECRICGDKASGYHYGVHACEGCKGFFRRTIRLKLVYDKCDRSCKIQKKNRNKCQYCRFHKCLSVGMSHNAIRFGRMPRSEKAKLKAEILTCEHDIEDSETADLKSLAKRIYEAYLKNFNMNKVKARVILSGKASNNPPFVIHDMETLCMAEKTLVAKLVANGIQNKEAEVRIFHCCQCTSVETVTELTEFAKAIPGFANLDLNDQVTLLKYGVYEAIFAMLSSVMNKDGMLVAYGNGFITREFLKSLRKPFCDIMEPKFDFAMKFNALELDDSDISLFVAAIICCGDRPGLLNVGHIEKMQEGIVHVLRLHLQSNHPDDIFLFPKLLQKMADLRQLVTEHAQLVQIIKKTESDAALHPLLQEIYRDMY
# How it was run: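 Chemiluminescence from complemented enzyme reported PPARalpha activation in cells after 6 hr of compound treatment at 37 C. The detection reagent was incubated for 60 min at room temperature, and compounds were scored as agonists.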
# [13] = qHTS assay for small molecule agonists of the antioxidant response element (ARE) signaling pathway measured by Nrf2-dependant transcriptional activity (AID 720636; active means well fitted curve in the direction sought with a large enough effect in the repeat runs; an effect the other way counts as inactive or inconclusive;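 further: HepG2 cells with an ARE-driven luciferase reporter; % of control where 0% means no effect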)
# How it was run: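 Nrf2-dependent transcription is measured in ARE-luc HepG2 cells: compound is applied for 16 hr at 37 C after a 6 hr attachment period, and luciferase activity is quantified by luminescence using ONE-Glo.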
# [14] = qHTS assay for small molecule agonists of the antioxidant response element (ARE) signaling pathway measured by Nrf2-dependant transcriptional activity - cell viability counter screen (AID 720653; active means well fitted curve in the direction sought with a large enough effect in the repeat runs; an effect the other way counts as inactive or inconclusive; further: on the % scale 0 is the no-effect control and ±100 the full control effect); conditions: ARE-bla HepG2 viability, CellTiter-Glo ATP luminescence, 16 h; max response: stronger effect = lower value
# How it was run: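 Cytotoxicity counter screen: intracellular ATP quantified by CellTiter-Glo luminescence in the same ARE-bla HepG2 plates, after 16 h compound exposure and a 2 h beta-lactamase substrate step.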
# [15] = qHTS assay for cell viability of HEK293 cells (AID 743288; active means well fitted curve in the direction sought with a large enough effect; an effect the other way counts as inactive or inconclusive; further: on the % scale 0 is the no-effect control and ±100 the full control effect; nearly all actives have a fitted effect of over 50% in size); conditions: ATP luminescence (CellTiter-Glo), 18 h; max response: stronger effect = lower value
# How it was run: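 Luminescent ATP quantitation served as the viability read-out. Cells (parental HEK293, 2,000/well) received compounds after at least 5 h at 37 C and were exposed for 18 h before a 30 min room-temperature reagent step.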
# [16] = qHTS assay for cell viability of the p53RE-bla HCT-116 cell line (AID 743292; active means well fitted curve in the direction sought with a large enough effect; an effect the other way counts as inactive or inconclusive; further: on the % scale 0 is the no-effect control and ±100 the full control effect; nearly all actives have a fitted effect of over 55% in size)
# How it was run: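 ATP-based luminescence, 16 h compound exposure at 37 C, p53RE-bla HCT-116 cells at 4,000/well.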
# [17] = biological target: Nuclear receptor subfamily 1 group I member 2 (Rattus norvegicus) (UniProt Q9R1A7); assay: qHTS assay for small molecule activators of the rat pregnane X receptor (rPXR) signaling pathway (AID 651751; call rule not given here; further: 0% is about no effect); conditions: rPXR reporter cells, luciferase (One-Glo), 24 h
# Chain of Nuclear receptor subfamily 1 group I member 2 (Rattus norvegicus) (Q9R1A7 whole entry, looked up): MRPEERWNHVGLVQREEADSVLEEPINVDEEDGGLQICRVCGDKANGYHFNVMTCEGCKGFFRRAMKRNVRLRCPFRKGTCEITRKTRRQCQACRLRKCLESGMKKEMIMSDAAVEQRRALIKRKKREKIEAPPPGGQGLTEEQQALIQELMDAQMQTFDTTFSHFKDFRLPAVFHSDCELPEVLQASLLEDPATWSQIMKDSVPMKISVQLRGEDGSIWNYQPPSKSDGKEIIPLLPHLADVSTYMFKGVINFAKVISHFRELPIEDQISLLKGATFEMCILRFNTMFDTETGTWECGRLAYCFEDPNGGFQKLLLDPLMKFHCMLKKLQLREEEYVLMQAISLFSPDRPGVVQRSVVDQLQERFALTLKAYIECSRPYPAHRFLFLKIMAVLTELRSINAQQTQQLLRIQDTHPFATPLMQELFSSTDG
# [18] = biological target: Glucocorticoid receptor (Homo sapiens) (UniProt P04150); assay: qHTS assay for small molecule agonists of glucocorticoid receptor signaling (AID 588532; active means well fitted curve in the direction sought with a large enough effect in the signal ratio, with a control signal flat; the % refers to the signal ratio;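 further: 100% = dexamethasone at 0.1 µM and 0% = DMSO only wells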); conditions: HeLa MMTV-bla, beta-lactamase ratio, agonist, 18 h; stronger effect = higher value; percent of dexamethasone control, DMSO zero
# How it was run: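 Using MMTV-bla HeLa cells in medium with 1% stripped FBS and 25 mM HEPES, compounds were titrated and incubated overnight-length (18 h). Beta-lactamase cleavage of CCF4 was quantified by dual-emission fluorescence.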
# [19] = biological target: Peroxisome proliferator-activated receptor gamma (Homo sapiens) (UniProt P37231); assay: qHTS assay for small molecule agonists of peroxisome proliferator-activated receptor gamma signaling (AID 588536; active means well fitted curve in the direction sought with a large enough effect in the signal ratio, with a control signal flat, not every such curve was filed as active; the % refers to the signal ratio;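 further: 0% = DMSO basal wells and 100% = rosiglitazone at 2 µM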)
# Chain of Peroxisome proliferator-activated receptor gamma (Homo sapiens) (P37231 whole entry, looked up): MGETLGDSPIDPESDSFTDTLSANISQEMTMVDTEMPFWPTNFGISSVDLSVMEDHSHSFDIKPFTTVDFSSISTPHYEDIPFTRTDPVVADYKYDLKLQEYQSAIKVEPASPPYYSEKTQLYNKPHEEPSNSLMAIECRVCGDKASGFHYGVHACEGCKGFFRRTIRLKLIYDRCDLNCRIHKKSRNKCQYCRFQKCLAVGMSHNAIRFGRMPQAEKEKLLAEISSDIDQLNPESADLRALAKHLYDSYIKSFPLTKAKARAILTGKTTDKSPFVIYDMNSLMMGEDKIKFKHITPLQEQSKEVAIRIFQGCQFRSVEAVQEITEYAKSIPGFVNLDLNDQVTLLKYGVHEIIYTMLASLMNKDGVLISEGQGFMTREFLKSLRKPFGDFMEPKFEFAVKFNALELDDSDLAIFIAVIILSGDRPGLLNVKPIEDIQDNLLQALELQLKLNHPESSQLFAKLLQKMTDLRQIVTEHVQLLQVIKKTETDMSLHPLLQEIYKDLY
# How it was run: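 HEK293 UAS-bla reporter line, 1% charcoal/dextran FBS; titration, 16 h, 37 C; CCF4 loading 2 h RT; fluorescence 460/530 nm. Normalized to rosiglitazone 2 uM = 100%, DMSO = 0%.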
# [20] = qHTS assay for small molecule activators of the human pregnane X receptor (PXR) signaling pathway (AID 720659; call rule not given here; further: 0% is about no effect)
# Chain of Estrogen receptor (Homo sapiens) (P03372 whole entry, looked up): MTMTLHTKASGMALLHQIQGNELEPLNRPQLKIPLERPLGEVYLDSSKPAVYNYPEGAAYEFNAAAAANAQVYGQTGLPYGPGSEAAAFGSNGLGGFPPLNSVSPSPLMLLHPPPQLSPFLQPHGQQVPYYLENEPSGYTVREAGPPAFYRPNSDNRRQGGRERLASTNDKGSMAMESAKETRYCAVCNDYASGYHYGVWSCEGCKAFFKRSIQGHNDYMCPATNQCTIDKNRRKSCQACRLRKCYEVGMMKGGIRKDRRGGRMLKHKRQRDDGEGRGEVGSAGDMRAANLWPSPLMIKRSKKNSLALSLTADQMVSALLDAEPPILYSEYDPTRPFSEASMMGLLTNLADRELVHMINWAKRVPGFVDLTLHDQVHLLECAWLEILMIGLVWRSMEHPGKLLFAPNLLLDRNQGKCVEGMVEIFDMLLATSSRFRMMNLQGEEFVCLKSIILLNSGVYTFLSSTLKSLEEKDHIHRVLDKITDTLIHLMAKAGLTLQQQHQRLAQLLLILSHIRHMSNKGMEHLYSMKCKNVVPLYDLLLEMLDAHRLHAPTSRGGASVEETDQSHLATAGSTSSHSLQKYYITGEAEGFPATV
compound,measurement,setting,value
CC(C)Cc1c(C(=O)O)c(C(F)F)nc(C(F)(F)F)c1C1=NCCS1,Potency,[1],inactive
same,Potency,[2],inactive
same,Potency,[3],inactive
same,outcome,[4],inactive
same,max response,[5],-17.4%
same,Potency,[6],inactive
same,Potency,[7],inactive
same,max response,[8],-0.767%
same,max response,[9],6.24% (inactive)
same,activation,[10],1.24% (inactive)
same,activation,[11],-4.01% (inactive)
same,max response,[12],-0.845% (inactive)
same,Potency,[13],inactive
same,max response,[14],3.82% (inactive)
same,max response,[15],-5.4% (inactive)
same,Potency,[16],inactive
same,max response,[17],-2.45% (inactive)
CC(=O)Nc1ccc(N=Nc2cc(C)ccc2O)cc1,Potency,[1],inactive
same,activation,[18],-3.33% (inactive)
same,Potency,[2],inactive
same,outcome,[4],inactive
same,max response,[5],3.3%
same,Potency,[6],inactive
same,Potency,[7],inactive
same,max response,[8],-4.33%
same,max response,[9],-20.6% (inactive)
same,activation,[10],-1.84% (inactive)
same,Potency,[11],4.47 µM (active)
same,max response,[12],-3.57% (inactive)
same,max response,[14],1.65% (inactive)
same,max response,[15],-16.4% (inactive)
same,Potency,[16],inactive
same,max response,[17],1.28% (inactive)
c1ccc(B(c2ccccc2)c2ccccc2)cc1,Potency,[1],inactive
same,activation,[18],-5.17% (inactive)
same,Potency,[2],inactive
same,outcome,[19],inactive
same,Potency,[3],inactive
same,outcome,[4],inactive
same,max response,[5],7.43%
same,Potency,[6],inactive
same,Potency,[7],inactive
same,max response,[8],3.4%
same,max response,[9],-24.3% (inactive)
same,activation,[10],-3.07% (inactive)
same,activation,[11],1.54% (inactive)
same,max response,[12],-0.443% (inactive)
same,Potency,[13],inactive
same,max response,[14],-1.71% (inactive)
same,max response,[15],-15.9% (inactive)
same,Potency,[16],inactive
same,max response,[17],1.02% (inactive)
O=c1[nH]sc2ccccc12,Potency,[1],inactive
same,activation,[18],-3.87% (inactive)
same,outcome,[4],inactive
same,Potency,[7],inactive
same,max response,[8],-44.3%
same,Potency,[9],20 µM (active)
same,activation,[10],-1.58% (inactive)
same,activation,[11],2.41% (inactive)
same,max response,[12],-8.62% (inactive)
same,max response,[14],-17.7% (inactive)
same,Potency,[16],inactive
same,outcome,[20],inactive
O=C(O)C(Oc1ccc(Cl)cc1)Oc1ccc(Cl)cc1,Potency,[1],inactive
same,activation,[18],-6.89% (inactive)
same,Potency,[2],inactive
same,outcome,[4],inactive
same,max response,[5],4.78%
same,Potency,[6],inactive
same,Potency,[7],inactive
same,max response,[8],-7.28%
same,max response,[9],-10.5% (inactive)
same,activation,[10],0.776% (inactive)
same,activation,[11],-1.04% (inactive)
same,max response,[12],4.93% (inactive)
same,Potency,[13],inactive
same,max response,[14],-5.82% (inactive)
same,max response,[15],-2.57% (inactive)
same,Potency,[16],inactive
same,max response,[17],-9.92% (inactive)
same,outcome,[20],inactive
OC1CCC(C2CCCCC2)CC1 (stereo not drawn),Potency,[1],inactive
same,Potency,[2],inactive
same,outcome,[19],inactive
same,Potency,[3],inactive
same,outcome,[4],inactive
same,max response,[5],-2.23%
same,Potency,[6],inactive
same,max response,[8],-5.21%
same,max response,[9],6.85% (inactive)
same,activation,[11],-1.51% (inactive)
same,max response,[12],-0.35% (inactive)
same,Potency,[13],inactive
same,max response,[14],-10.1% (inactive)
same,Potency,[16],inactive
same,max response,[17],-2.53% (inactive)
same,outcome,[20],inactive
